From PubChem BioAssay (NCI)
About 83,000 compounds went through this panel and 20% of them were active in at least one assay; those are over-represented in the sample as a whole.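 Testing used 96-well plates and a 48-hour single-concentration exposure. Example: -40 means 40% of the starting cells died.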 Activity calls are given as the source filed them.

Tested on: SNB-75 CNS
Assay: NCI-60 one-dose screen, 48 h (100 = growth as untreated, 0 = no growth, -100 = all killed)
Conditions: 10 µM unless noted
Method: Growth inhibition of the SNB-75 human tumor cell line is measured as a screen for anti-cancer activity. Cells are grown in 96 well plates and exposed to the test compound for 48 hours. Compounds are tested at a single concentration, which is 10^-5 M for most compounds. The reported endpoint is percent growth (GI% or GIPRCNT), where numbers from 0 - 100% represent growth inhibition, and numbers from -100% - 0 represent cell death. For example, a value of 40 represents 60% growth inhibition. A value of 0 means no net growth occurred over the course of the experiment. A value of -40 indicates 40% of cells at the beginning of the experiment died by the end of the experiment. A value of -100 means all cells are dead at the end of the experiment.
NCI-60 Human Tumor Cell Lines Screen was performed using the standard one-dose NCI protocol, which is described in more detail at https://dtp.cancer.gov/discovery_development/nci-60/default.htm.
Compounds with GIPRCNT values below 10 were considered active. Activity score was based on GIPRCNT using the following formula: […]
Score is 0 for GIPRCNT values of 100 or above, 50 for GIPRCNT values of 0, and 100 for GIPRCNT values of -100.

Row | SMILES | growth
1 | O=C(NCc1ccccc1)C(Cl)Cl | 102% (inactive)
2 | O=C(N[C@@H]1CCCc2ccccc21)[C@H](CCC(=O)N1CCN(C2CCCCC2)CC1)N1C(=O)[C@@H](N2C(=O)OC[C@@H]2c2ccccc2)[C@H]1/C=C/c1ccccc1 | 65.7% (inactive)
3 | CCN(CCNc1ccc(C)c2sc3cc(Cl)ccc3c(=O)c12)CC(C)O (stereo not given) | 66.5% (inactive)
4 | O=C1CC(C(F)(F)F)Cc2nc3ccc(Br)cc3cc21 (stereo not given) | 78.5% (inactive)
5 | CCn1cc(-c2ccnc(NCCNS(=O)(=O)c3ccc(Br)cc3)c2)c(-c2cccc(OC)c2)n1 | 81.7% (inactive)
6 | CCOC(=O)C(=Cc1ccccc1[N+](=O)[O-])C(=O)OCC | -7.8% (active)
7 | O=C(Oc1ccc(Cl)cc1[N+](=O)[O-])Oc1ccc(Cl)cc1[N+](=O)[O-] | 108% (inactive)
8 | CCN(CC)CCCCCCNc1cccc2cc(Br)cnc12 | 92.2% (inactive)
9 | C=C(C)[C@@H]1CC[C@]2(c3ncc(C)o3)CC[C@]3(C)[C@H](CC[C@@H]4[C@@](C)(CCC#N)[C@H](C(=C)C)CC[C@]43C)[C@@H]12 | -86.8% [100 µM] (active)
10 | Clc1ccc(N2CCN(CCCN3CCN(c4cccc(Cl)c4)CC3)CC2)cc1 | 52.3% (inactive)
11 | O=C(O)CSCc1nnc2n(Cc3ccccc3)c(=O)c3c4c(sc3n12)CCCC4 | 87.4% (inactive)
12 | O=[N+]([O-])c1cccc(/C=C/c2ccc3ccccc3n2)c1 | 7.41% (active)
13 | O=C(O)c1cn(C2CC2)c2cc(N3CCN(Cc4c(O)ccc5ccccc45)CC3)c(F)cc2c1=O | -20.8% (active)
14 | O=C(N/N=C/c1ccc([N+](=O)[O-])cc1)c1ccc(Br)o1 | 105% (inactive)
15 | CCOc1cccc2c(NC(C)CCCN(CC)CC)c(C)cnc12 (stereo not given) | 67.9% (inactive)
16 | Cc1ccc(S(=O)(=O)NCCCNc2nccc(-c3c(-c4cccc(F)c4)nc4occn34)n2)cc1 | 73.5% (inactive)
17 | CCOC(=O)CC(c1ccccc1)C(C#N)c1ccccc1 (stereo not given) | 82.1% (inactive)
18 | Nc1nc(Nc2ccccc2)c2ncn(Cc3ccc4c(c3)OCO4)c2n1 | 29.4% (inactive)
19 | Nc1ccc(Cl)c([N+](=O)[O-])c1 | 89.3% (inactive)
20 | CC1(C)CC[C@]2(C(=O)O)CC[C@]3(C)C(=CC[C@@H]4[C@@]5(C)C/C(=C/c6cccnc6)[C@H](O)C(C)(C)[C@@H]5CC[C@]43C)[C@@H]2C1 | 19.5% [100 µM] (inactive)

Row | SMILES | growth
21 | Cc1ccc2c(c1)/C(=N\N=C/c1cn(C(C)C)c3ccccc13)C(=O)N2 | 67.3% (inactive)
22 | CCN(CC)CCCNCc1cc(-c2ccccc2)nc2ccccc12 | 73.6% (inactive)
23 | C=C(C)[C@@H]1CC[C@]2(C)[C@H](CC[C@@H]3[C@@H]([C@@](C)(O)CCC=C(C)C)CC[C@]32C)[C@@]1(C)CCC(=O)O | -37.5% [100 µM] (active)
24 | COc1cc2c(c(OC)c1)C1c3cc(OC)ccc3NC(=O)N1CC2 (stereo not given) | 83.2% (inactive)
25 | C=C(C)[C@@H]1CC[C@]2(C(=O)NCCCCCCN(CCCN)CCCN)CC[C@]3(C)[C@H](CC[C@@H]4[C@@]5(C)CC[C@H](OCCCN)C(C)(C)[C@@H]5CC[C@]43C)[C@@H]12 | 84.5% [100 µM] (inactive)
26 | N#C/C(C(=O)c1ccccc1)=C1/C(=O)Nc2ccc(F)cc21 | 78.3% (inactive)
27 | CC(C)C1=NOC(=O)C1=Cc1cn(-c2ccccc2)nc1-c1ccccc1 | 72.5% (inactive)
28 | CCCn1ccnc1C(O)c1ccc(OCc2ccccc2)c(OC)c1 (stereo not given) | 71.2% (inactive)
29 | O=S(=O)(/N=c1/n(-c2ccccc2)nc2n1CCN2C1=NCCN1)c1ccc(-c2ccccc2)cc1 | 85% (inactive)
30 | CC1=CC[C@@H]2C(C)(C)C(=O)CC[C@@]2(C)[C@@H]1COc1ccc2ccc(=O)oc2c1 | 76.6% (inactive)
31 | CCOc1ccc2sc(NS(=O)(=O)c3ccc(N)cc3)nc2c1 | 98.2% (inactive)
32 | C=CCc1nc2ccccc2s1 | 90.2% (inactive)
33 | C#CCC(C(=O)OCC)C(=O)OCC | 90.5% (inactive)
34 | COC(=O)c1cc2c(=O)[nH]cc3c2c(n1)CCC3 | 104% (inactive)
35 | C[C@H]1[C@H](C)CC[C@]2(C(=O)O)CC[C@]3(C)C(=CC[C@@H]4[C@@]5(C)C/C(=C/c6ccco6)C(=O)C(C)(C)[C@@H]5CC[C@]43C)[C@H]12 | -55.9% [100 µM] (active)
36 | Nc1cc(C(=O)O)[nH]c(=S)n1 | 91.4% (inactive)
37 | Fc1cc2[nH]ncc2c2c3c(c(-c4cn[nH]c4C(F)(F)F)nc12)C1CCC3C1 (stereo not given) | -4.22% (active)
38 | O=C1Nc2ccccc2/C1=C/C(=O)c1ccc(N2CCOCC2)cc1 | 90.5% (inactive)
39 | O=C(CSc1nc2ccc([N+](=O)[O-])cc2[nH]1)Nc1ccc(F)c(Cl)c1 | 28.7% (inactive)
40 | O=C(NNc1ccc(-c2ccccc2)nn1)c1ccccc1 | 71% (inactive)
